Test results taken from PubChem BioAssay (Tox21).
Several values for one entry are separate records, joined by “and”; a condition that tells them apart may be missing. Equal entries are not always repeated. A number with no mark means an inactive call. A call without a number means that no potency is given here. Activity calls are given as the source filed them. Unless noted, calls come from the whole dose curve; as a rule, active = well fitted curve in the direction sought with a large enough effect in the repeat runs; inconclusive = weak or mixed curves; inactive = no such curve, though single readings can be large; an effect the other way counts as inactive or inconclusive.

Columns and labels:
[1] = qHTS assay to identify small molecule antagonists of the thyroid receptor (TR) signaling pathway (AID 743065); note: nearly all actives have a fitted effect of over 55% in size; note: potency is the fitted concentration of half-maximal effect
Procedure, shortened: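 Antagonism measured as loss of luciferase signal in GH3 cells stably carrying a TRE-luciferase reporter, co-treated with compound and T3 (1 nM final) for 23.5 h at 37 C. Viability was read in the same well by CellTiter-Fluor.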

[2] = test system: thyroid hormone receptor (rat, GH3 cells); experiment: qHTS assay to identify small molecule agonists of the thyroid receptor (TR) signaling pathway (AID 743066; calls by dose curve)
[3] = target: Estrogen receptor (Homo sapiens) (UniProt P03372); experiment: qHTS assay to identify small molecule antagonists of the estrogen receptor alpha (ER-alpha) signaling pathway (AID 743069; active = well fitted curve in the direction sought with a large enough effect in the signal ratio in the repeat runs, not every such curve was filed as active; inconclusive = weak or mixed curves, or effect the other way; inactive = no such curve, though single readings can be large or run the other way; the % refers to the signal ratio; note: potency is the fitted concentration of half-maximal effect)
Sequence of Estrogen receptor (Homo sapiens) (P03372 whole entry, looked up): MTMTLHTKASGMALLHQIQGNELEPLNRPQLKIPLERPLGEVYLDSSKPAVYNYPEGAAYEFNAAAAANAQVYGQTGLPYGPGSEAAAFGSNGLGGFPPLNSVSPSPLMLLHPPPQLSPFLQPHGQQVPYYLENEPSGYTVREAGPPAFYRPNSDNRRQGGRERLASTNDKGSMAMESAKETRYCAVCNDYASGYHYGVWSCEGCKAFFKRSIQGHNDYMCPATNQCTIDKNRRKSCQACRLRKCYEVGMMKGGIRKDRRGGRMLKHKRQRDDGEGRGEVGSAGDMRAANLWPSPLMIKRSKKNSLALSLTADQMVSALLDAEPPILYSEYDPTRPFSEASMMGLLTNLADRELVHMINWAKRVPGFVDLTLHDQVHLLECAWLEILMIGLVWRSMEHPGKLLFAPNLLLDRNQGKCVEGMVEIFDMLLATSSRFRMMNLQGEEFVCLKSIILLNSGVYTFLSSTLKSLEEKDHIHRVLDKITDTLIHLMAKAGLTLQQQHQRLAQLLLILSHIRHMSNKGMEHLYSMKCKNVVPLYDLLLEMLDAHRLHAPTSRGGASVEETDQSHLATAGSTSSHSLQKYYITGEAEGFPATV
Procedure, shortened: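 Compound effects are measured against 17beta-estradiol stimulation in HEK293 cells with a UAS-controlled beta-lactamase reporter for ER-alpha. Exposure lasts 18 hr at 37C; LiveBLAzer B/G FRET substrate follows for 2 hr at room temperature.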

[4] = qHTS assay to identify small molecule antagonists of the estrogen receptor alpha (ER-alpha) signaling pathway - cell viability counter screen (AID 743074; calls by dose curve;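 note: HEK293 cells carrying ER-alpha-UAS-bla reporter stimulated with 17beta-estradiol; nearly all actives have a fitted effect of over 45% in size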)
[5] = target: Estrogen receptor (Homo sapiens) (UniProt P03372); experiment: qHTS assay to identify small molecule agonists of the estrogen receptor alpha (ER-alpha) signaling pathway (AID 743075; calls by dose curve; note: potency is the fitted concentration of half-maximal effect)
[6] = target: Estrogen receptor (Homo sapiens) (UniProt P03372); experiment: qHTS assay to identify small molecule agonists of the estrogen receptor alpha (ER-alpha) signaling pathway using the BG1 cell line (AID 743079); conditions: BG1Luc4E2 cells, ERE-luciferase agonist, 22 h; note: nearly all actives have a fitted effect of over 20% in size; note: potency is the fitted concentration of half-maximal effect
[7] = qHTS assay to identify small molecule antagonists of the estrogen receptor alpha (ER-alpha) signaling pathway using the BG1 cell line (AID 743080; calls by dose curve;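 note: BG1 cells stimulated with 17beta-estradiol alongside compound; nearly all actives have a fitted effect of over 25% in size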; note: potency is the fitted concentration of half-maximal effect)
Procedure, shortened: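 BG1-Luc-4E2 cells (endogenous full-length ER-alpha, stable 4×ERE-luciferase) were starved 5 days in phenol-red-free medium with 10% charcoal-stripped FBS, plated 24 h, then given compound plus 17beta-estradiol for 21.5 h at 37 C; ONE-Glo luminescence read after 30 min.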

[8] = qHTS assay to identify small molecule antagonists of the estrogen receptor alpha (ER-alpha) signaling pathway using the BG1 cell line - cell viability counter screen (AID 743081);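 note: compound given together with 17beta-estradiol as the ER stimulus; nearly all actives have a fitted effect of over 45% in size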
Aromatase (Homo sapiens) = Aromatase (Homo sapiens) (UniProt P11511); experiment: qHTS assay to identify aromatase inhibitors (AID 743083); note: nearly all actives have a fitted effect of over 55% in size; note: potency is the fitted concentration of half-maximal effect
Sequence of Aromatase (Homo sapiens) (P11511 whole entry, looked up): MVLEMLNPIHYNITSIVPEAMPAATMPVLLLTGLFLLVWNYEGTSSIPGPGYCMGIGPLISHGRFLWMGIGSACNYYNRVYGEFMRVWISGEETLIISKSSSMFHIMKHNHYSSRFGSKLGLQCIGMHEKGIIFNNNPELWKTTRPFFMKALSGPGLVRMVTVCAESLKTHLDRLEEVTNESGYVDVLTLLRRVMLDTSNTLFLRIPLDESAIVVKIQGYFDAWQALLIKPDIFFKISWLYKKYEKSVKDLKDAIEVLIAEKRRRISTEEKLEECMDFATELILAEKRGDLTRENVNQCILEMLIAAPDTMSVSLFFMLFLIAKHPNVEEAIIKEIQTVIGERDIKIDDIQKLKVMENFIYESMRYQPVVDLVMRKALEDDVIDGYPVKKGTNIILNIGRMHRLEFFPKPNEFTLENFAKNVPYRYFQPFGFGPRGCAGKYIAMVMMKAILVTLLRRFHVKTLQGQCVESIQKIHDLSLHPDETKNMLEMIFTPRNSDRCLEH

[9] = qHTS assay to identify aromatase inhibitors - cell viability counter screen (AID 743084);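 note: cells stimulated with testosterone during compound exposure; nearly all actives have a fitted effect of over 55% in size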; note: potency is the fitted concentration of half-maximal effect

Row | SMILES | Potency [1] | Potency [2] | Potency [3] | Potency [4] | Potency [5] | activation ([6]; at 70.3 µM (top of the series)) | Potency [7] | Potency [8] | Potency (Aromatase (Homo sapiens)) | Potency [9] | activation ([6]; at 32.5 µM (top of the series)) | activation ([6]; at 95 µM (top of the series)) | Potency [6] | activation ([6]; at 260 µM (top of the series))
1 | CCOC(=O)CCl | inactive | inactive | inactive | inactive | inactive | 26.5% | inactive | inactive | inactive | inactive | – | – | – | –
2 | C[C@H]1CCCC(=O)CCC/C=C/c2cc(O)cc(O)c2C(=O)O1 | 23.4 µM (active) and 15.9 µM (active) | inactive | 47.2 µM [inconclusive] (active) | inactive | 13.3 nM [inconclusive] (active) and 71.5 nM [inconclusive] (active) | -34.9% (active) | 22.4 µM (active) | – | 23.4 µM (active) | 18.6 µM (active) | -13.6% (active) | – | – | –
3 | CCOP(=O)(CN(CCO)CCO)OCC | inactive | inactive | inactive | inactive | inactive | -2.5% | inactive | inactive | inactive | inactive | – | – | – | –
4 | O=C(CCl)NCO | inactive | inactive | inactive | inactive | inactive | -9.09% | inactive | inactive | inactive | inactive | – | – | – | –
5 | CC(C)[N+](C)(CCC(C(N)=O)(c1ccccc1)c1ccccc1)C(C)C | inactive | inactive | inactive | inactive | inactive | – | inactive | inactive | inactive | inactive | 1.94% | – | – | –
6 | CS(=O)(=O)Cl | inactive | inactive | inactive | inactive | inactive | – | inactive | inactive | inactive | inactive | – | 7.45% | – | –
7 | C=C(C)[C@H]1CN[C@H](C(=O)O)[C@H]1CC(=O)O | inactive | inactive | inactive | inactive | inactive | 2.22% | inactive | inactive | inactive | inactive | – | – | – | –
8 | C/C(=N\NC(=O)Nc1cc(F)cc(F)c1)c1ncccc1C(=O)O | inactive | inactive | inactive | inactive | inactive | -0.0536% | inactive | inactive | inactive | inactive | – | – | – | –
9 | COc1cccc([C@@]2(O)CCCC[C@@H]2CN(C)C)c1 | inactive | inactive | inactive | inactive | inactive | 7.73% | inactive | inactive | inactive | – | – | – | – | –
10 | CCC(C)(C#N)N=NC(C)(C#N)CC (centres undefined) | inactive | inactive | inactive | inactive | inactive | -7.9% | inactive | inactive | inactive | inactive | – | – | – | –
11 | CCNc1nc(Cl)nc(NC(C)(C)C)n1 | inactive | inactive | inactive | inactive | 61.6 µM [inconclusive] (active) | – | inactive | inactive | inactive | inactive | – | – | 9.69 µM (active) | –
12 | O=C(Cl)C(Cl)Cl | inactive | inactive | inactive | inactive | inactive | 0.358% | inactive | inactive | inactive | inactive | – | – | – | –
13 | N#CN | inactive | inactive | inactive | inactive | inactive | -14.8% | inactive | inactive | inactive | inactive | – | – | – | -1.65%
14 | NC(=O)CS(=O)C(c1ccccc1)c1ccccc1 (centres undefined) | inactive | inactive | inactive | inactive | inactive | -2.29% | inactive | inactive | inactive | – | – | – | – | –
15 | CCNP(=S)(OC)O/C(C)=C/C(=O)OC(C)C (centres undefined) | inactive | inactive | inactive | inactive | inactive | 10.8% | inactive | inactive | inactive | inactive | – | – | – | –
16 | COc1cccc(C=O)c1 | inactive | inactive | inactive | inactive | inactive | -1.53% | inactive | inactive | inactive | inactive | – | – | – | –
17 | CCCN1CCC[C@@H]2Cc3nc(N)ncc3C[C@H]21 | inactive | inactive | inactive | inactive | inactive | -11.9% | inactive | inactive | inactive | inactive | – | – | – | –
18 | O=P(O)(O)CN(CP(=O)(O)O)CP(=O)(O)O | inactive | inactive | inactive | inactive | inactive | – | inactive | inactive | inactive | inactive | 11.2% | – | – | –
19 | O=C(Cl)CCl | inactive | inactive | inactive | inactive | inactive | – | inactive | inactive | inactive | inactive | – | 0.754% | – | –
20 | [O-][Br+2]([O-])O | inactive | inactive | inactive | inactive | inactive | 1.35% | inactive | inactive | inactive | inactive | – | – | – | –
21 | COc1ccc(C=O)cc1O | inactive | inactive | inactive | inactive | inactive | – | inactive | inactive | inactive | inactive | – | 10.8% | – | –
22 | CCC1(CC)C(=O)C=CNC1=O | inactive | inactive | inactive | inactive | inactive | 10.4% | inactive | inactive | inactive | inactive | – | – | – | –
23 | CCCCCCCC(=O)Cl | inactive | inactive | inactive | inactive | inactive | – | inactive | inactive | inactive | inactive | – | -1.47% | – | –
